According to the supplement of paper PMC10127200:
Counter-ions that a name gives are not always drawn.

Legend:
Experiment in all cases: Euclidean distance of Cell Painting phenotypic profile (signed KS, 77 features) to DMSO centroid (dimensionless distance); 5 or 10 uM (library dependent); higher = stronger phenotypic change vs DMSO (phenoactivity)
Settings in all cases: 48 h
786-O = tested on: 786-O
Outline: (§1)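 Five cancer lines, together with a healthy fibroblast line, received library compounds for 48 h at a library-dependent 10 or 5 uM and 0.1% DMSO final. Harmony then derived 77 features from confocal 20X images (9 fields/well) of the stained cells, scoring each as a signed Kolmogorov-Smirnov statistic against same-plate vehicle wells. After plate-position correction, correlation weighting and replicate averaging at the top dose, phenoactivity was taken as each profile's Euclidean distance to the median vehicle profile.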

A549 = tested on: A549
Outline: as §1

DU145 = tested on: DU145
Outline: as §1

FB = tested on: FB
Outline: as §1

HEPG2 = tested on: HEPG2
Outline: as §1

OVCAR4 = tested on: OVCAR4
Outline: as §1

SMILES	Euclidean distance (786-O)	Euclidean distance (A549)	Euclidean distance (DU145)	Euclidean distance (FB)	Euclidean distance (HEPG2)	Euclidean distance (OVCAR4)
CC(C)c1cc(-c2n[nH]c(=O)n2-c2ccc3c(ccn3C)c2)c(O)cc1O [Ganetespib (STA-9090)]	3.55	2.86	4.37	2.43	3.34	2.93
Cc1c(Cl)cccc1Nc1ncccc1C(=O)O [Clonixin]	0.846	1.1	1.6	1.11	0.606	0.98
COc1ccccc1Oc1c(NS(=O)(=O)c2ccc(C(C)(C)C)cc2)nc(-c2ncccn2)nc1OCCO [Bosentan Hydrate]	1.35	0.814	0.826	0.916	0.41	1.04
CC(=O)OCC(=O)[C@@]1(O)[C@H](C)C[C@H]2[C@@H]3CCC4=CC(=O)C=C[C@]4(C)[C@@]3(F)[C@@H](O)C[C@@]21C [Dexamethasone Acetate]	1.08	2.1	2.41	1.85	0.691	1.67
COCCNc1cc(NC(=O)N2CCCc3cc(CN4CCN(C)CC4=O)c(C=O)nc32)ncc1C#N	0.599	1.34	0.736	1.03	1.18	0.826
O=C1OC(c2ccc(O)cc2)(c2ccc(O)cc2)c2ccccc21 [Phenolphthalein]	1.6	0.655	1.35	0.979	0.6	1.49
CCc1cc(C(N)=S)ccn1 [Ethionamide]	1.19	0.608	1.03	0.853	2.13	1.4
CC(C)(CCCCCC(O)CCCCCC(C)(C)C(=O)O)C(=O)O	0.76	0.809	0.925	0.851	0.375	1.06
CC(=O)O[C@H]1Cc2ccccc2N(C(N)=O)c2ccccc21 [Eslicarbazepine Acetate]	0.621	0.976	0.966	1.39	1.17	1.64
CNC1(C)C2CCC(C2)C1(C)C (centres undefined) [Mecamylamine Hydrochloride]	1.04	0.418	0.617	1.01	0.384	1.18
CCNC(=O)c1noc(-c2cc(C(C)C)c(O)cc2O)c1-c1ccc(CN2CCOCC2)cc1	2.96	2.83	3.5	2.77	3.91	2.67
O=c1ccn([C@@H]2O[C@H](COP(=O)(O)OP(=O)(O)OP(=O)(O)O)[C@@H](O)[C@H]2O)c(=O)[nH]1 [UTP. Trisodium Salt]	1.15	0.718	0.761	0.666	1.23	0.979
NS(=O)(=O)c1cc(C2(O)NC(=O)c3ccccc32)ccc1Cl (centres undefined) [Chlorthalidone]	0.738	0.425	1.18	1.4	0.481	0.876
c1cnc2cc3c(cc2n1)[C@@H]1CNC[C@H]3C1 [Varenicline Tartrate]	0.702	0.985	0.786	0.802	0.459	1.05
Cc1c(N(C)C)c(=O)n(-c2ccccc2)n1C [Amidopyrine]	1.3	0.92	0.804	1.15	1.63	1.17
CC[C@@H]1/C=C(\C)C[C@H](C)C[C@H](OC)[C@H]2O[C@@](O)(C(=O)C(=O)N3CCCC[C@H]3C(=O)O[C@H](/C(C)=C/[C@@H]3CC[C@H](Cl)[C@H](OC)C3)[C@H](C)[C@@H](O)CC1=O)[C@H](C)C[C@@H]2OC [Pimecrolimus]	1.47	1.85	2.17	2.13	0.886	1.29
CCCC(CCC)C(=O)O [Divalproex Sodium]	1.31	0.566	0.425	0.846	0.404	0.812
Oc1cc(O)c2c(c1)O[C@H](c1ccc(O)c(O)c1)[C@H](O)C2 [(-)Epicatechin]	1.1	0.627	0.705	1.15	0.982	1.04
O=C(O)CCCC[C@@H]1CCSS1 (racemic) [Thioctic acid]	1.09	0.518	1.41	0.755	0.413	0.684
CCC(=O)Nc1cccc(Oc2nc(Nc3ccc(N4CCN(C)CC4)cc3OC)ncc2Cl)c1	1.62	1.63	0.903	1.15	1.61	1.26
CCN(CC)CCCC(C)Nc1ccnc2cc(Cl)ccc12 (centres undefined) [Chloroquine Phosphate]	3.74	3.04	2.7	4.77	3.32	3.09
NC(=O)NC1NC(=O)NC1=O (centres undefined) [Allantoin]	0.856	0.693	1.19	0.801	3.52	1.68
CN(Cc1ccc(C(C)(C)C)cc1)Cc1cccc2ccccc12 [Butenafine HCl]	0.641	0.57	0.938	0.74	0.375	1.15
N[C@@H](C(=O)N[C@@H]1C(=O)N2C(C(=O)O)=C(Cl)CS[C@H]12)c1ccccc1 [Cefaclor]	1.19	0.817	0.688	0.8	0.709	1.53
